The structures appear in SMILES notation. Results filed as inconclusive are left out. Calls of active or inactive are those of the source. How the source made its calls, unless noted: active means hit-call score of the fitted dose curve at least 0.9, where 1 is the maximum; inactive means score below 0.9.

Read-out in experiment [1]: NAD(P)H dehydrogenase [quinone] 1 (NQO1), NQO1 (gene 1728)
Kind of experiment: LTEA_HepaRG_NQO1: Life Technologies and Expression Analysis (LTEA) Assay for NAD(P)H dehydrogenase [quinone] 1 (NQO1) using HepaRG (AID 2283526). The conditions noted are these: mRNA level, 48 h; actives raise or lower the signal. The method in brief: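 qRT-PCR read-out (Fluidigm TaqMan), normalized to three housekeeping genes, after 48 h chemical exposure of HepaRG cells. Concentrations: eight points, top 100 uM, half-log steps, 0.5% DMSO vehicle. Gain or loss of signal fitted relative to DMSO.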

Read-out in experiment [2]: Nuclear factor erythroid 2-related factor 2 (Homo sapiens) (UniProt Q16236)
Kind of experiment: LTEA_HepaRG_NFE2L2: Life Technologies and Expression Analysis (LTEA) Assay for Nuclear factor erythroid 2-related factor 2 (NFE2L2) Transcription Factor using HepaRG (AID 2283527). The conditions noted are these: mRNA level, 48 h; actives raise or lower the signal. The method in brief: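 Human liver HepaRG line treated in duplicate for 48 h with an eight-point series topping at 100 uM. Gene expression of NFE2L2 by qRT-PCR, bidirectionally fitted against the vehicle control.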

Read-out in experiment [3]: succinate dehydrogenase complex iron sulfur subunit B (SDHB), SDHB (gene 6390)
Kind of experiment: LTEA_HepaRG_SDHB: Life Technologies and Expression Analysis (LTEA) Assay for succinate dehydrogenase complex iron sulfur subunit B (SDHB) using HepaRG (AID 2283528). To be noted: mRNA level, 48 h; actives raise or lower the signal. The method in brief:
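SDHB transcript level read by TaqMan qRT-PCR, housekeeping-normalised (ACTB, GAPDH, POLR2A), after 48 h chemical treatment of plated HepaRG cells; eight concentrations top 100 uM, half-log steps, 0.5% DMSO, duplicates; fitted both directions against DMSO.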

Read-out in experiment [4]: Signal transducer and activator of transcription 3 (Homo sapiens) (UniProt P40763)
Kind of experiment: LTEA_HepaRG_STAT3: Life Technologies and Expression Analysis (LTEA) Assay for Signal transducer and activator of transcription (STAT3) using HepaRG (AID 2283529). The conditions noted are these: mRNA level, 48 h; actives raise or lower the signal. The method in brief:
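In this transcriptional endpoint, HepaRG cultures receive test chemicals at up to 100 uM for 48 h, tested in duplicate. STAT3 mRNA is normalized to ACTB, GAPDH and POLR2A.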

Read-out in experiment [5]: sulfotransferase 2A1 (SULT2A1), SULT2A1 (gene 6822)
Kind of experiment: LTEA_HepaRG_SULT2A1: Life Technologies and Expression Analysis (LTEA) Assay for sulfotransferase 2A1 (SULT2A1) using HepaRG (AID 2283531). To be noted: mRNA level, 48 h; actives raise or lower the signal. The method in brief:
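HepaRG, 48 h chemical exposure, 8-pt half-log curve from 100 uM in 0.5% DMSO, duplicates. Readout: TaqMan qRT-PCR of SULT2A1 mRNA, housekeeping-normalized. Bidirectional fit vs DMSO baseline.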

Read-out in experiment [6]: Transforming Growth Factor (TGFA), TGFA (gene 7039)
Kind of experiment: LTEA_HepaRG_TGFA: Life Technologies and Expression Analysis (LTEA) Assay for Transforming Growth Factor (TGFA) using HepaRG (AID 2283532). The conditions noted are these: mRNA level, 48 h; actives raise or lower the signal. The method in brief:
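Gene expression of TGFA was quantified by qRT-PCR after human HepaRG cells were treated for 48 h with test chemicals (eight concentrations, highest 100 uM, 0.5% DMSO). Activity in either direction was fitted relative to DMSO.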

Read-out in experiment [7]: Transforming Growth Factor (TGFB1), TGFB1 (gene 7040)
Put plainly: LTEA_HepaRG_TGFB1: Life Technologies and Expression Analysis (LTEA) Assay for Transforming Growth Factor (TGFB1) Transporter using HepaRG (AID 2283533). To be noted: mRNA level, 48 h; actives raise or lower the signal. The method in brief: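 qRT-PCR readout of TGFB1 transcript in HepaRG lysates, normalized to three housekeeping genes; gain or loss of signal fitted relative to 0.5% DMSO vehicle. Exposure: 48 h, 8-point curve from 100 uM, duplicate wells.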

Read-out in experiment [8]: TIMP1, TIMP1 (gene 7076)
Put plainly: LTEA_HepaRG_TIMP1: Life Technologies and Expression Analysis (LTEA) Assay for TIMP1 using HepaRG (AID 2283534).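 On outcome: TaqMan qRT-PCR signal normalized to ACTB GAPDH and POLR2A housekeeping genes.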 To be noted: mRNA level, 48 h; actives raise or lower the signal. The method in brief:
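HepaRG, 48 h exposure, 8-pt half-log series from 100 uM in 0.5% DMSO, duplicates; TIMP1 transcript by Fluidigm qRT-PCR, housekeeping-normalized; bidirectional curve fit vs DMSO baseline.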

Read-out in experiment [9]: Tumor necrosis factor receptor 1 (TNFRSF1A), TNFRSF1A (gene 7132)
Kind of experiment: LTEA_HepaRG_TNFRSF1A: Life Technologies and Expression Analysis (LTEA) Assay for Tumor necrosis factor receptor 1 (TNFRSF1A) using HepaRG (AID 2283535). To be noted: mRNA level, 48 h; actives raise or lower the signal. The method in brief:
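HepaRG, 48 h plating then 48 h chemical exposure, serum-free induction media; 8-pt CRC from 100 uM, half-log, 0.5% DMSO vehicle, duplicates. Readout: TaqMan qRT-PCR (Fluidigm), housekeeping-gene normalized; bidirectional fit vs DMSO.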

Read-out in experiment [10]: Thyroid Hormone Responsive (THRSP), THRSP (gene 7069)
Put plainly: LTEA_HepaRG_THRSP: Life Technologies and Expression Analysis (LTEA) Assay for Thyroid Hormone Responsive (THRSP) using HepaRG (AID 2283536). The conditions noted are these: mRNA level, 48 h; actives raise or lower the signal. The method in brief:
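Cell model: human HepaRG, approx. 100,000 cells/well, 0.5% DMSO vehicle. Exposure lasts 48 h; phenobarbital 1 mM serves as induction positive control. Gene expression is measured by qRT-PCR against three endogenous control genes.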

Read-out in experiment [11]: UDP glucuronosyltransferase (UGT1A1), UGT1A1 (gene 54658)
Put plainly: LTEA_HepaRG_UGT1A1: Life Technologies and Expression Analysis (LTEA) Assay for UDP glucuronosyltransferase (UGT1A1) using HepaRG (AID 2283538). The conditions noted are these: mRNA level, 48 h; actives raise or lower the signal. The method in brief: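 HepaRG, 48 h chemical exposure (top 100 uM, half-log 8-pt, 0.5% DMSO vehicle), duplicate wells; qRT-PCR (TaqMan, Fluidigm array) for UGT1A1 mRNA, housekeeping-normalized; bidirectional curve fit vs DMSO baseline.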

Read-out in experiment [12]: UDP glucuronosyltransferase (UGT1A6), UGT1A6 (gene 54578)
Put plainly: LTEA_HepaRG_UGT1A6: Life Technologies and Expression Analysis (LTEA) Assay for UDP glucuronosyltransferase (UGT1A6) using HepaRG (AID 2283539). The conditions noted are these: mRNA level, 48 h; actives raise or lower the signal. The method in brief:
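qRT-PCR readout of UGT1A6 mRNA (normalized to ACTB/GAPDH/POLR2A) in differentiated HepaRG cells after 48 h chemical exposure; 8 concentrations, top 100 uM, half-log steps, 0.5% DMSO. Bidirectional curve fit relative to DMSO baseline.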

Read-out in experiment [13]: X-box binding protein 1 (XBP1), XBP1 (gene 7494)
Kind of experiment: LTEA_HepaRG_XBP1: Life Technologies and Expression Analysis (LTEA) Assay for X-box binding protein 1 (XBP1) using HepaRG (AID 2283540). The conditions noted are these: mRNA level, 48 h; actives raise or lower the signal. The method in brief:
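HepaRG, 48 h exposure, 8-pt half-log CRC top 100 uM, 0.5% DMSO vehicle, duplicates. Readout: TaqMan qRT-PCR of XBP1 mRNA, housekeeping-normalised (ACTB/GAPDH/POLR2A); bidirectional fit vs DMSO baseline.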

Experiment [14] in a line: LTEA_HepaRG_LDH_cytotoxicity: Cytotoxicity Assessment in the Life Technologies and Expression Analysis (LTEA) Assay (AID 2283563; active means hit-call score of the fitted dose curve at least 0.9, where 1 is the maximum;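 on AC50: LDH activity released into spent culture medium as a marker of cell death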). The method in brief: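 HepaRG (human liver line), 48 h exposure, 8-pt half-log series from 100 uM, 0.5% DMSO vehicle, duplicates. Read-out: LDH in spent medium. Positive-direction fit vs DMSO baseline.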
The nature of experiment [15]: ATG_XTT_Cytotoxicity: Cytotoxicity Assessment in the Attagene TRANS-FACTORIAL HepG2 Assay (AID 2283584; active means hit-call score of the fitted dose curve at least 0.9, where 1 is the maximum). The method in brief: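 XTT readout of cell number in transfected HepG2 cells, 24 h post-dosing; DMSO serves as negative control and baseline, with activity taken as loss of viability signal.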
Read-out in experiment [16]: solute carrier (SLCO1B1), SLCO1B1 (gene 10599)
Kind of experiment: LTEA_HepaRG_SLCO1B1: Life Technologies and Expression Analysis (LTEA) Assay for solute carrier (SLCO1B1) using HepaRG (AID 2283530). To be noted: mRNA level, 48 h; actives raise or lower the signal. The method in brief: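 SLCO1B1 transcript read by qRT-PCR (Fluidigm arrays), normalized to three housekeeping genes, after 48 h chemical exposure of HepaRG cells; bidirectional concentration-response fitting versus 0.5% DMSO baseline. Eight-point half-log series, maximum 100 uM.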

Read-out in experiment [17]: Cellular tumor antigen p53 (Homo sapiens) (UniProt P04637)
Kind of experiment: LTEA_HepaRG_TP53: Life Technologies and Expression Analysis (LTEA) Assay for Tumor Protein P53 (TP53) using HepaRG (AID 2283537). The conditions noted are these: mRNA level, 48 h; actives raise or lower the signal. The method in brief: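 TP53 transcript measured by qRT-PCR, normalized to three housekeeping genes, after 48 h treatment of human HepaRG cultures with chemicals from 100 uM downward in half-log steps (0.5% DMSO vehicle, serum-free induction medium). Up- or down-regulation fitted against DMSO.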

Experiment [18] addresses Cellular tumor antigen p53 (Homo sapiens) (UniProt P04637). Put plainly: TOX21_p53_BLA_p2_ratio: Tox21 HCT-116 p53 Agonism Beta-lactamase Assay, Ratio, Phase 2 (AID 2283592; active means hit-call score of the fitted dose curve at least 0.9, where 1 is the maximum). The method in brief: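 Readout: blue/green (460/530 nm) FRET emission ratio after 2 h CCF4-AM loading at room temperature, excitation 405 nm. HCT116 p53 bla cells, 16 h compound exposure at 37C, 5% CO2; agonist direction fitted against DMSO baseline.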

Chain of Signal transducer and activator of transcription 3 (Homo sapiens) (P40763 whole entry, looked up): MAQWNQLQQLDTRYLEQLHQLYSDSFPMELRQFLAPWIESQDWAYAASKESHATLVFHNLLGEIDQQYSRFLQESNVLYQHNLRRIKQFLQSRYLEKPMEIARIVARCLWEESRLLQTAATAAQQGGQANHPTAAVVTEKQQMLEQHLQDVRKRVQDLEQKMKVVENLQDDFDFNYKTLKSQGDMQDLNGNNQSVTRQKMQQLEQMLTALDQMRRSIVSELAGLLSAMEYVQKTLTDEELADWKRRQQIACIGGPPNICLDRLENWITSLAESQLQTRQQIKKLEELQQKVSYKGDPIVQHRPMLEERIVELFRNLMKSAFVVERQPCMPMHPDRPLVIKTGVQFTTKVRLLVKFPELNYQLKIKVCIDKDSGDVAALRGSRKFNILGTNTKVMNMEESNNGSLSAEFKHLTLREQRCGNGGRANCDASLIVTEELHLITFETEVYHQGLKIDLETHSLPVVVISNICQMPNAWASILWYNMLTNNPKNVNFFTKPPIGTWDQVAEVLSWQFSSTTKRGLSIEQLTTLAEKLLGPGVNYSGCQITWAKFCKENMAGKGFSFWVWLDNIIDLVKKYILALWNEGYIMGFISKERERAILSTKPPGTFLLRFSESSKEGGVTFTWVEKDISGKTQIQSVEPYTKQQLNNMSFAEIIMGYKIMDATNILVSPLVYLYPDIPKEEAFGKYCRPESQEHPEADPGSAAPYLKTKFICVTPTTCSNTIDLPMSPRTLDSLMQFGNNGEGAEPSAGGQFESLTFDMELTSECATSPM
Chain of Nuclear factor erythroid 2-related factor 2 (Homo sapiens) (Q16236 whole entry, looked up): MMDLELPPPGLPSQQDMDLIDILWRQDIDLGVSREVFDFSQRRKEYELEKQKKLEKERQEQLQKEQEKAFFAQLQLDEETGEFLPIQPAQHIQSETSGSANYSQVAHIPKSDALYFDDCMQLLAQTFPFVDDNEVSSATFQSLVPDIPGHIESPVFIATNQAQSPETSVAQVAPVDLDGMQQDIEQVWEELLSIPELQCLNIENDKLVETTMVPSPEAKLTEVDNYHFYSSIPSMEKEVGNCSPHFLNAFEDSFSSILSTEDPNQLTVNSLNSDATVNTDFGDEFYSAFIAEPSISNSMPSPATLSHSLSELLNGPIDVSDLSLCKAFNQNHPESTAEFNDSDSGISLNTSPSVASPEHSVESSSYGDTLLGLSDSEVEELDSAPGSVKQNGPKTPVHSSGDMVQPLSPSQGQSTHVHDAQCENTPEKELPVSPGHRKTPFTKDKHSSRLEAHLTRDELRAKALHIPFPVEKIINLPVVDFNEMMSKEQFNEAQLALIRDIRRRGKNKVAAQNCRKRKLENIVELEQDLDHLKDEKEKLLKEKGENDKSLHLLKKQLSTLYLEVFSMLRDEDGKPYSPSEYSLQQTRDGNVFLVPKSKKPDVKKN
Chain of Cellular tumor antigen p53 (Homo sapiens) (P04637 whole entry, looked up): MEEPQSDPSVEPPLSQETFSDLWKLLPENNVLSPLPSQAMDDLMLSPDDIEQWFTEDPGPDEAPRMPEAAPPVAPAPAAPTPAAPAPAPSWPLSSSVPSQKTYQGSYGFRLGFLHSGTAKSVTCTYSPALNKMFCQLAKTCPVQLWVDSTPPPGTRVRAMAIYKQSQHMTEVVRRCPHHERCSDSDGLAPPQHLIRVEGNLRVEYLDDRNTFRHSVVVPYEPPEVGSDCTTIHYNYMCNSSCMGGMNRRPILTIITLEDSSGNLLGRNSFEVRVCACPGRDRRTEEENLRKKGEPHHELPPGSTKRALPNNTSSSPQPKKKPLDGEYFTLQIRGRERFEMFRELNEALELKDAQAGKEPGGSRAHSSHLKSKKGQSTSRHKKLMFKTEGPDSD

As to `CN(C)[C@@H]1C(=O)C(C(N)=O)=C(O)[C@@]2(O)C(=O)C3=C(O)c4c(O)cccc4[C@@](C)(O)[C@H]3[C@H](O)[C@@H]12`, the compound was called inactive in experiment [1], in experiment [2], in [3], in experiment [4], in experiment [5] and in experiment [6]. The compound was classed as inactive in experiment [7], in experiment [8], in [9], in experiment [10], in experiment [11] and in [12]. For the same compound, the compound was classed as inactive in [13], in experiment [14] and in [15].

Regarding `CCc1cnc(C2=NC(C)(C(C)C)C(=O)N2)c(C(=O)O)c1` (centres undefined), the outcome in experiment [1], in [2], in [3], in experiment [4], in experiment [5] and in [6] was inactive. Besides, the call in experiment [7], in experiment [8], in experiment [9], in [10], in experiment [11] and in [12] was inactive. Moreover, the compound was called inactive in experiment [13] and in experiment [14].

With `C=C(C)[C@H]1Cc2c(ccc3c2O[C@@H]2COc4cc(OC)c(OC)cc4[C@@H]2C3=O)O1`, the call in experiment [1], in [4], in experiment [7] and in experiment [13] was inactive. In addition, the AC50 was 7.62 µM (active) in experiment [2]; 0.358 µM (active) in experiment [3]; 13.2 µM (active) in experiment [5]; 7.78 µM (active) in [6]; 11.1 µM (active) in experiment [8]; 50 µM (active) in experiment [9]. The AC50 in experiment [10] is 1.36 µM (active); in [11], 23.7 µM (active); in experiment [12], 23.4 µM (active); in [14] it was 6.74 µM (active).

With `CNC(=O)Oc1cccc2c1OC(C)(C)O2`, the outcome in experiment [1], in [3], in experiment [4], in experiment [16], in [5] and in experiment [6] was inactive. Moreover, the call in experiment [7], in experiment [8], in [9], in experiment [10], in experiment [17] and in experiment [11] was inactive. Moreover, the result in [12], in experiment [13], in experiment [14] and in experiment [18] was inactive.
